Assay results taken from PubChem BioAssay AID1159580 (chemical genetic matrix, 2015).
Values joined by “and” are separate entries in the source; they are usually repeats but may differ in a detail not shown here. Identical values can stand only once. Among all 5,500 compounds or so, about 2,000 (36%) were called active. Roughly 18% stayed inconclusive and do not appear here. No stated cut-off is given here; in the data, active means normalized growth mostly below about 0.91 (no sharp cut-off); inconclusive means no clear call, values can overlap the other calls; inactive means mostly above about 0.92. The list shows a part of the results.

Experiment: chemical genetic growth profiling, strain panel (AID 1159580);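 further: tested at 20 µM; growth read once vehicle control cultures reached saturation at 30 °C; 1 = growth at the plate median or of vehicle wells; lower values mean less growth of the strain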
Details: S. cerevisiae deletion strains, growth OD

Measured: normalized growth

c1coc(CNc2ncnc3nc[nH]c23)c1
inactive: locus YAL013W, strain DEP1, hits give low values 0.998 | locus YAL021C, strain ccr4, hits give low values 0.995 | locus YAL026C, strain drs2, hits give low values 0.997 | locus YAL030W, strain snc1, hits give low values 1 | locus YBL061C, strain skt5, hits give low values 0.997 | locus YBR009C, strain hhf1, hits give low values 0.988 | locus YBR021W, strain FUR4, hits give low values 1.02 | locus YBR023C, strain chs3, hits give low values 0.996 | locus YBR171W, strain sec66, hits give low values 0.994 | locus YBR229C, strain ROT2, hits give low values 1.01 | locus YBR231C, strain swc5, hits give low values 1 | locus YBR279W, strain paf1, hits give low values 1 | locus YCL011C, strain gbp2, hits give low values 1 | locus YCL016C, strain dcc1, hits give low values 1 | locus YCL029C, strain bik1, hits give low values 0.991 | locus YCL061C, strain MRC1, hits give low values 1.01 | locus YCL069W, strain vba3, hits give low values 0.999 | locus YCR088W, strain abp1, hits give low values 0.991 | locus YDL005C, strain med2, hits give low values 0.995 | locus YDL035C, strain GPR1, hits give low values 1.01 | locus YDL040C, strain nat1, hits give low values 0.996 | locus YDL074C, strain BRE1, hits give low values 0.997 | locus YDL101C, strain DUN1, hits give low values 0.995 | locus YDL134C, strain PPH21, hits give low values 1.01 | locus YDL185W, strain tfp1, hits give low values 0.964 | locus YDL192W, strain arf1, hits give low values 0.99 | locus YDR001C, strain nth1, hits give low values 0.993 | locus YDR069C, strain doa4, hits give low values 1 | locus YDR101C, strain arx1, hits give low values 0.996 | locus YDR137W, strain rgp1, hits give low values 0.964 | locus YDR150W, strain NUM1, hits give low values 0.992 | locus YDR159W, strain sac3, hits give low values 0.974 | locus YDR162C, strain NBP2, hits give low values 0.992 | locus YDR195W, strain ref2 0.974 | locus YDR297W, strain sur2, hits give low values 0.997 | locus YDR318W, strain mcm21, hits give low values 0.995 | locus YDR334W, strain swr1, hits give low values 1.01 | locus YDR335W, strain msn5, hits give low values 1.01 | locus YDR388W, hits give low values 1 | locus YDR392W, strain spt3, hits give low values 0.991 | locus YDR502C, strain sam2, hits give low values 1.01 | locus YEL003W, strain gim4, hits give low values 1 | locus YEL037C, strain rad23, hits give low values 0.998 | locus YEL061C, strain CIN8 (second series), hits give low values 0.997 | locus YEL061C, strain CIN8, hits give low values 0.995 | locus YER015W, strain faa2, hits give low values 1 | locus YER016W, strain bim1, hits give low values 0.99 | locus YER110C, hits give low values 0.999 | locus YER111C, strain swi4, hits give low values 0.986 | locus YER155C, strain BEM2 (second series), hits give low values 0.97 | locus YER155C, strain BEM2, hits give low values 0.999 | locus YER167W, strain BCK2, hits give low values 1 | locus YFR010W, strain ubp6, hits give low values 1 | locus YGL078C, strain dbp3, hits give low values 0.992 | locus YGL086W, strain mad1, hits give low values 1 | locus YGL167C, strain pmr1, hits give low values 1 | locus YGL173C, strain kem1, hits give low values 0.993 | locus YGL227W, strain vid30, hits give low values 0.993 | locus YGL240W, strain doc1, hits give low values 0.996 | locus YGL248W, strain PDE1, hits give low values 1.02 | locus YGL253W, strain hxk2, hits give low values 0.995 | locus YGR078C, strain PAC10, hits give low values 0.994 | locus YGR135W, strain pre9, hits give low values 0.997 | locus YGR229C, strain SMI1, hits give low values 1 | locus YGR252W, strain gcn5, hits give low values 1.19 | locus YHR013C, strain ard1, hits give low values 0.983 | locus YHR027C, strain rpn1, hits give low values 1 | locus YHR030C, strain SLT2, hits give low values 0.998 and 0.973 | locus YHR079C, strain IRE1 (second series), hits give low values 0.996 | locus YHR079C, strain IRE1, hits give low values 0.964 | locus YHR094C, strain hxt1, hits give low values 0.957 | locus YHR129C, strain ARP1, hits give low values 0.999 | locus YHR142W, strain chs7, hits give low values 0.992 | locus YHR200W, strain rpn10, hits give low values 0.986 | locus YIL066C, strain RNR3, hits give low values 1.01 | locus YIL073C, strain SPO22, hits give low values 0.978 | locus YIL125W, strain kgd1, hits give low values 0.988 | locus YIR030C, strain dcg1, hits give low values 0.998 | locus YJL092W, strain hpr5, hits give low values 0.995 | locus YJL095W, strain BCK1 (second series), hits give low values 0.994 | locus YJL095W, strain BCK1, hits give low values 0.985 and 0.986 | locus YJL115W, strain asf1, hits give low values 1 | locus YJL129C, strain trk1, hits give low values 1.02 | locus YJL134W, strain LCB3, hits give low values 0.997 | locus YJL154C, strain vps35, hits give low values 0.997 | locus YJL164C, strain tpk1, hits give low values 0.997 | locus YJL166W, strain qcr8, hits give low values 1 | locus YJL168C, strain set2, hits give low values 0.996 | locus YJL187C, strain SWE1 (second series), hits give low values 0.992 | locus YJR043C, strain POL32, hits give low values 0.985 | locus YJR066W, strain TOR1, hits give low values 0.912
